Assay results as given in PubChem BioAssay (Tox21).
Values joined by “and” are separate entries in the source; they are usually repeats but may differ in a detail not shown here. Equal values may be shown once. Results filed as inconclusive are left out. A call without a number means that no potency is given here. Where a structure was tested more than once in an assay, its records may differ in their call. Active and inactive are the calls of the source. Unless noted, the call rests on the fitted dose curve; in most records, active means well fitted curve in the direction sought with a large enough effect in the repeat runs; inconclusive means weak or mixed curves; inactive means no such curve, though single readings can be large; an effect the other way counts as inactive or inconclusive.

Key:
[1] = A CellTox Green Cytotoxicity Assay to monitor cytotoxicity in HepG2 cells - 0 hour (AID 1224882); further: nearly all actives have a fitted effect of over 35% in size
Method in brief: (§1)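 HepG2 cells, 600/well, preincubated 5 h with CellTox Green dye, then exposed to Tox21 compounds in DMSO at 37 C for up to 40 h. Dead-cell DNA fluorescence read at the indicated time point.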

[2] = A CellTox Green Cytotoxicity Assay to monitor cytotoxicity in HepG2 cells - 32 hour (AID 1224883); further: nearly all actives have a fitted effect of over 50% in size; further: potency means the concentration at half of the fitted maximal effect
Method in brief: as §1

[3] = A CellTox Green Cytotoxicity Assay to monitor cytotoxicity in HEK293 cells - 8 hour (AID 1224884); further: nearly all actives have a fitted effect of over 35% in size
Method in brief: (§2)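 HEK293 cells, 600/well, were preincubated 5 hours and then exposed to compounds at 37 C for up to 40 hours. A cell-impermeant cyanine dye staining dead-cell DNA was read by fluorescence at 0, 8, 16, 24, 32 and 40 h time points.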

[4] = qHTS RealTime-Glo MT Cell Viability Assay in HepG2 cells - 16 hour (AID 1224885); further: nearly all actives have a fitted effect of over 50% in size
Method in brief: (§3)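 HepG2 cells (600/well) were dispensed with RealTime-Glo reagents, incubated 5 h at 37 °C, then treated with compounds in DMSO for up to 40 h. Nonlytic NanoLuc luminescence reflecting viable cells was read at each stated time point.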

[5] = qHTS RealTime-Glo MT Cell Viability Assay in HEK293 cells - 24 hour (AID 1224886); further: nearly all actives have a fitted effect of over 50% in size; further: potency means the concentration at half of the fitted maximal effect
Method in brief: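 HEK293 cells seeded with NanoLuc/prosubstrate reagent, rested 5 h at 37 C, then dosed and kept at 37 C up to 40 h. Nonlytic real-time luminescence from viable cells read at 0, 8, 16, 24, 32 and 40 h.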

[6] = qHTS RealTime-Glo MT Cell Viability Assay in HEK293 cells - 8 hour (AID 1224887); further: top concentration of the series differs between compounds; nearly all actives have a fitted effect of over 50% in size
Method in brief: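 600 cells/well were plated with the nonlytic NanoLuc/prosubstrate reagent, pre-incubated 5 h, then given 23 nL of compound in DMSO. Incubation at 37 C for 40 h, with luminescence from viable-cell-reduced substrate read repeatedly from 0 h.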

[7] = A CellTox Green Cytotoxicity Assay to monitor cytotoxicity in HEK293 cells - 16 hour (AID 1224888); further: nearly all actives have a fitted effect of over 35% in size
Method in brief: as §2

[8] = qHTS RealTime-Glo MT Cell Viability Assay in HepG2 cells - 0 hour (AID 1224889); further: nearly all actives have a fitted effect of over 50% in size
Method in brief: as §3

[9] = A CellTox Green Cytotoxicity Assay to monitor cytotoxicity in HepG2 cells - 8 hour (AID 1224890); further: nearly all actives have a fitted effect of over 45% in size
Method in brief: as §1

[10] = qHTS assay to identify small molecule antagonists of the estrogen receptor alpha (ER-alpha) signaling pathway using the BG1 cell line in the presence of 0.1 nM 17-beta-estradiol - cell viability counter screen (AID 1259241); further: nearly all actives have a fitted effect of over 40% in size; further: potency means the concentration at half of the fitted maximal effect
Method in brief: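 In this screen, hormone-deprived VM7Luc4E2 cells were seeded at 4,000 per well, dosed with compound and 0.1 nM estradiol final, and incubated 22 hr at 37C and 5% CO2; fluorogenic live-cell protease signal reported viability.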

[11] = qHTS assay to identify small molecule antagonists of the androgen receptor (AR) signaling pathway using the MDA cell line in the presence of 0.5 nM R1881 - cell viability counter screen (AID 1259242); further: nearly all actives have a fitted effect of over 45% in size; further: potency means the concentration at half of the fitted maximal effect
Method in brief: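 MDA-kb2 cells (MMTV-luciferase, AR/GR responsive) were treated with compounds plus 0.5 nM R1881 (final) for 16 hr at 37C, 0% CO2. Viability was then read in the same wells as live-cell protease fluorescence (CellTiter-Fluor, 30 min).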

[12] = biological target: Estrogen receptor (Homo sapiens) (UniProt P03372); test: qHTS assay to identify small molecule antagonists of the estrogen receptor alpha (ER-alpha) signaling pathway using the BG1 cell line in the presence of 0.1 nM 17-beta-estradiol (AID 1259244); further: nearly all actives have a fitted effect of over 50% in size
Method in brief: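 VM7Luc4E2 cells (endogenous full-length ER-alpha, 4×ERE-luciferase), kept 5 days in phenol red-free, charcoal-stripped FBS medium; 4,000 cells/well. Compounds added with 0.1 nM (final) 17beta-estradiol, 22 hr at 37C; luminescence read with ONE-Glo after 30 min.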

[13] = qHTS assay to identify small molecule HDAC inhibitors (AID 1259364); further: nearly all actives have a fitted effect of over 45% in size; further: potency means the concentration at half of the fitted maximal effect
Method in brief: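 Wild-type HCT-116 cells, plated overnight at 37 C, exposed to compounds 2 hr at 37 C; luminogenic HDAC-Glo substrate then added 30 min at room temperature. Luminescence reports relative endogenous class I/II HDAC activity.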

[14] = qHTS assay to identify small molecule HDAC inhibitors - cell viability counter screen (AID 1259365)
Method in brief: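 Measured quantity is CellTiter-Glo luminescence from wild-type HCT-116 cells after compound incubation of 2hr at 37C, 5% CO2; reagent developed 30min at room temperature.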

[15] = qHTS assay to identify small molecule agonists of the sonic hedgehog signaling (Shh) pathway - cell viability counter screen (AID 1259366); further: nearly all actives have a fitted effect of over 50% in size; further: potency means the concentration at half of the fitted maximal effect
Method in brief: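 In quantitative high-throughput format, 3T3 Gli1-Luc cells were exposed to compounds for 24hr and multiplexed for viability using CellTiter-Fluor, incubated 1hr at 37C before the fluorescence read.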

[16] = qHTS assay to identify small molecule antagonists of the sonic hedgehog signaling (Shh) pathway - cell viability counter screen (AID 1259367); further: nearly all actives have a fitted effect of over 55% in size; further: potency means the concentration at half of the fitted maximal effect
Method in brief: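 Seed 3T3 Gli1-Luc cells at 2,000 per well; incubate 4 hr; add compound in DMSO, then conditioned medium; incubate at 37C with 5% CO2; add CellTiter-Fluor after 23 hr; read fluorescence 1 hr later.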

[17] = qHTS assay to identify small molecule agonists of the sonic hedgehog signaling (Shh) pathway (AID 1259368; calls by dose curve;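 further: NIH/3T3-derived 3T3Gli1-Luc cells carrying a stable Gli1-driven firefly luciferase reporter; series mostly up to about 92 µM; nearly all actives have a fitted effect of over 15% in size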)
Method in brief: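 NIH/3T3-derived 3T3Gli1-Luc cells with stably integrated Gli1-driven firefly luciferase, 2,000 cells/well, compounds added after 4 hr. Incubated 24 hr at 37C, 5% CO2; luminescence read after 30 min with luciferase reagent at room temperature.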

[18] = qHTS assay to identify small molecule antagonists of the sonic hedgehog signaling (Shh) pathway (AID 1259369; calls by dose curve; further: nearly all actives have a fitted effect of over 45% in size)
Method in brief: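 NIH/3T3-derived Gli1-Luc reporter cells plated 4 h, dosed with compound, then stimulated with conditioned medium for 24 h at 37 C. Firefly luciferase luminescence read after 30 min with detection reagent at room temperature.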

[19] = qHTS assay to identify small molecule phospholipidosis (PLD) inducers (AID 1259344; active means well fitted curve in the direction sought with a large enough effect; an effect the other way counts as inactive or inconclusive)
Method in brief: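 Quantitative HTS in HepG2: compound plus LipidTOX Red dye for 24 h, paraformaldehyde fixation with Hoechst 33342, widefield high-content imaging; amiodarone as positive and DMSO as negative control.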

[20] = biological target: Androgen receptor (Homo sapiens) (UniProt P10275); test: qHTS assay to identify small molecule antagonists of the androgen receptor (AR) signaling pathway using the MDA cell line in the presence of 0.5 nM R1881 (AID 1259243); further: nearly all actives have a fitted effect of over 50% in size
Method in brief: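 MDA-kb2 cells (MMTV-luciferase, responsive to AR and GR) at 3,000/well, rested 5 h at 37C, 0% CO2, then given compounds plus 0.5 nM R1881 (final) for 16 hr. Luciferase read with ONE-Glo after 30 min at room temperature.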

Chain of Estrogen receptor (Homo sapiens) (P03372 whole entry, looked up): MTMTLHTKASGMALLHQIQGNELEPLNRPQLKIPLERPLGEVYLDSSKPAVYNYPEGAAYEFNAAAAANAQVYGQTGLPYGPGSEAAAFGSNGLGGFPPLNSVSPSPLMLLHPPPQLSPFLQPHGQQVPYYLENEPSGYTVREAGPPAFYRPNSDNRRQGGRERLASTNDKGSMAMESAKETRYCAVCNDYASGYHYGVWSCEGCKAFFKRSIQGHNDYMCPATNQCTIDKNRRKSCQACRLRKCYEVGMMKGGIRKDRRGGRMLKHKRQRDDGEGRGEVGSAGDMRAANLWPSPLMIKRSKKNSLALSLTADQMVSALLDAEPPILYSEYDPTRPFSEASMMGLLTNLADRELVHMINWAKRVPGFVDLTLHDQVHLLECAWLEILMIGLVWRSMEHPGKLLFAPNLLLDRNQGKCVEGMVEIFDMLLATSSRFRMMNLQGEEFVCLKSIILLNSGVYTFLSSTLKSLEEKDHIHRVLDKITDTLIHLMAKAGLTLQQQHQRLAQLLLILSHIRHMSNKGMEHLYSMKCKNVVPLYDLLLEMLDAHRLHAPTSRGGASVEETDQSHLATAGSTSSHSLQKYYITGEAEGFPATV
Chain of Androgen receptor (Homo sapiens) (P10275 whole entry, looked up): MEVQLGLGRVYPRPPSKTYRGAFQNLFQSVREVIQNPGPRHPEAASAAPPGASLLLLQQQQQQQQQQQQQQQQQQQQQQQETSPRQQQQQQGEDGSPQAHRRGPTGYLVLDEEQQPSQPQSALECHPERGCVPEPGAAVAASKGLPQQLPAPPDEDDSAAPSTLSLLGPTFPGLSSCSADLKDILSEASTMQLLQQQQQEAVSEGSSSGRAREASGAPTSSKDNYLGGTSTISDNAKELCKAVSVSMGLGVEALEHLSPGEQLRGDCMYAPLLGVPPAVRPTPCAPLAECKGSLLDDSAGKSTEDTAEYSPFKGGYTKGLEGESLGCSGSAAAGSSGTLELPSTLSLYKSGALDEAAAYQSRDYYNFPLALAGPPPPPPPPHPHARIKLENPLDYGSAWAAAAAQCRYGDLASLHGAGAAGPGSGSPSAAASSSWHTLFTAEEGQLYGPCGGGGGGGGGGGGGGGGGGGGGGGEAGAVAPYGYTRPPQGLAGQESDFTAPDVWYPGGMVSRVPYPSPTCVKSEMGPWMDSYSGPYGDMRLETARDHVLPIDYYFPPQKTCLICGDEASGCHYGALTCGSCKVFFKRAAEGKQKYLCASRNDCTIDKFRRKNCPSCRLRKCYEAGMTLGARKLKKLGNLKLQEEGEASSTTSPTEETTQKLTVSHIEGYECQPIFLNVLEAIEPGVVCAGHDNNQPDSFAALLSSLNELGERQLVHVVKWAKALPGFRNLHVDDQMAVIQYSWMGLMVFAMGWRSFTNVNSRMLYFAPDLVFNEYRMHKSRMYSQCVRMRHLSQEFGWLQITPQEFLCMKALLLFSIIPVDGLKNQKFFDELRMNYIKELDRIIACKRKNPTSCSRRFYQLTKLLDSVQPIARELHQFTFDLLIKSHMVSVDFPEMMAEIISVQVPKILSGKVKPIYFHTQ

SMILES	outcome [1]	Potency [2]	outcome [3]	Potency [4]	Potency [5]	Potency [6]	Potency [7]	Potency [8]	outcome [9]	Potency [10]	Potency [11]	Potency [12]	Potency [13]	outcome [14]	Potency [15]	Potency [16]	outcome [17]	Potency [18]	outcome [19]	Potency [20]
CC1(C)NC(=O)NC1=O	inactive	inactive	inactive	inactive	inactive	inactive	inactive	inactive	inactive	inactive	inactive	inactive	inactive	inactive	inactive	inactive	inactive	inactive		
CNC(=S)N(C)C	inactive	inactive	inactive	inactive	inactive and 13 µM (active)	inactive	inactive	inactive	inactive	inactive	inactive	inactive	inactive	inactive	inactive	inactive	inactive	inactive		
COc1ccc(N)c(C)c1	inactive	inactive	inactive	inactive	inactive	inactive	inactive	inactive	inactive	inactive	inactive	inactive	inactive	inactive	inactive	inactive	inactive	inactive		
CC(=O)c1ccc(O)cc1	inactive	inactive	inactive	inactive	inactive	inactive	inactive	inactive	inactive	inactive	inactive	inactive	inactive	inactive	inactive	inactive	inactive	inactive		
O=C(O)c1ccccc1C(=O)O	inactive	inactive	inactive	inactive	inactive	inactive	inactive	inactive	inactive	inactive	inactive	inactive	inactive	inactive	inactive	inactive	inactive	inactive		
CC(=O)CCC=C(C)C	inactive	inactive	inactive	inactive	inactive	inactive	inactive	inactive	inactive	inactive	inactive	inactive	inactive	inactive	inactive	inactive	inactive	inactive		
O=S(=O)(O)c1ccccc1	inactive	inactive	inactive	inactive	inactive	inactive	inactive	inactive	inactive	inactive	inactive		inactive	inactive	inactive	inactive	inactive	inactive		
O=C(O)/C=C/C(=O)O	inactive	inactive	inactive	inactive	inactive	inactive	inactive	inactive	inactive				inactive	inactive	inactive	inactive	inactive	inactive		
N[C@H](Cc1c[nH]c2ccccc12)C(=O)O	inactive	inactive	inactive	inactive	inactive	inactive	inactive	inactive	inactive	inactive	inactive		inactive	inactive	inactive	inactive	inactive	inactive	inactive	
CN/C(=C\[N+](=O)[O-])NCCSCc1csc(CN(C)C)n1	inactive	inactive	inactive	inactive		inactive	inactive	inactive	inactive	inactive	inactive		inactive	inactive	inactive	inactive	inactive	inactive	inactive	inactive
COC(=O)CCCC(=O)OC	inactive	inactive	inactive	inactive	inactive	inactive	inactive	inactive	inactive	inactive	inactive		inactive	inactive	inactive	inactive	inactive	inactive		
CN(C)CCOC(=O)COc1ccc(Cl)cc1	inactive	inactive	inactive	inactive	inactive	inactive	inactive	inactive	inactive	inactive	inactive		inactive	inactive	inactive	inactive	inactive	inactive	inactive	
O=S(=O)(O)c1ccc(N=Nc2c(O)ccc3cc(S(=O)(=O)O)ccc23)cc1	inactive	inactive	inactive	inactive	inactive		inactive	inactive	inactive	30.8 µM (active) and 27.3 µM (active)	54.7 µM (active) and 27.3 µM (active)	inactive	inactive	inactive	30.8 µM (active) and 30.6 µM (active)	27.4 µM (active) and 27.3 µM (active)	inactive	inactive		
CC(=O)OC1CC(C)OC(C)O1 (stereo not drawn)	inactive	inactive	inactive	inactive	inactive	inactive	inactive	inactive	inactive	inactive	inactive		inactive	inactive	inactive	inactive	inactive	inactive		
NCCNCCN	inactive	inactive	inactive	inactive	inactive	inactive	inactive	inactive	inactive	inactive	inactive		inactive	inactive	inactive	inactive	inactive	inactive	inactive	
O=C(O)c1cc2ccccc2cc1O	inactive	inactive	inactive	inactive		inactive	inactive	inactive	inactive	inactive	inactive	inactive	27.1 µM (active) and 24.3 µM (active)	inactive	inactive	inactive	inactive	inactive		inactive
CC(C)(C#N)c1cc(Cn2cncn2)cc(C(C)(C)C#N)c1	inactive	inactive	inactive	inactive	inactive	inactive		inactive	inactive	inactive	inactive		inactive	inactive	inactive	inactive	inactive	inactive	inactive	

SMILES	outcome [1]	Potency [2]	outcome [3]	Potency [4]	Potency [5]	Potency [6]	Potency [7]	Potency [8]	outcome [9]	Potency [10]	Potency [11]	Potency [12]	Potency [13]	outcome [14]	Potency [15]	Potency [16]	outcome [17]	Potency [18]	outcome [19]	Potency [20]
CC1(C)S[C@@H]2[C@H](NC(=O)COc3ccccc3)C(=O)N2[C@H]1C(=O)O	inactive	inactive	inactive	inactive	inactive	inactive		inactive	inactive	inactive	inactive	inactive	inactive	inactive	inactive	inactive	inactive	inactive		
CCNc1ccccc1	inactive	inactive	inactive	inactive	inactive	inactive		inactive	inactive	inactive	inactive		inactive	inactive	inactive	inactive	inactive	inactive		inactive
CN1C(=O)CC[C@H]1c1cccnc1	inactive	inactive	inactive	inactive	inactive	inactive		inactive	inactive	inactive	inactive		inactive	inactive	inactive	inactive	inactive	inactive	inactive	
O=C1c2ccccc2CCc2ccccc21	inactive	inactive	inactive	inactive	inactive	inactive	inactive	inactive	inactive	inactive	inactive		27.9 µM (active)	inactive	inactive	inactive	inactive	inactive		
CC(O)CC(C)(C)O (stereo not drawn)	inactive	inactive	inactive	inactive	inactive	inactive		inactive	inactive	inactive	inactive		inactive	inactive	inactive	inactive	inactive	inactive		
c1ccc(Oc2ccccc2)cc1	inactive	inactive	inactive	inactive	inactive	inactive		inactive	inactive	inactive	inactive		inactive	inactive	inactive	inactive	inactive	inactive		
C=Cc1ccc(C)cc1	inactive	inactive	inactive	inactive	inactive	inactive		inactive	inactive	inactive	inactive		inactive	inactive	inactive	inactive	inactive	inactive		
CCOC(=O)n1ccn(C)c1=S	inactive	inactive	inactive	inactive	inactive	inactive		inactive	inactive	inactive	inactive	inactive	inactive	inactive	inactive	inactive	inactive	inactive	inactive	
NC(=S)NNC(N)=S	inactive	inactive	inactive	inactive	inactive	inactive		inactive	inactive	inactive	inactive		inactive	inactive	inactive	inactive	inactive	inactive		
CSc1ccc(Cl)cc1	inactive	inactive	inactive	inactive	inactive	inactive		inactive	inactive	inactive	inactive	inactive	inactive	inactive	inactive	inactive	inactive	inactive		inactive
CCCCC(C=O)CC (stereo not drawn)	inactive	inactive and 14.6 µM (active)	inactive	inactive	inactive	inactive		inactive	inactive	inactive	inactive	inactive	inactive	inactive	inactive	inactive	inactive	inactive		
CC(C)=CCl	inactive	inactive	inactive	inactive	inactive	inactive		inactive	inactive	inactive	inactive	inactive	inactive	inactive	inactive	inactive	inactive	inactive		
C=CC[N+](C)(C)CC=C	inactive	inactive	inactive	inactive	inactive	inactive	inactive	inactive	inactive	inactive	inactive		inactive	inactive	inactive	inactive	inactive	inactive		
CCCCCCCCCCN	inactive	inactive	inactive	inactive	inactive	inactive		inactive	inactive	inactive	inactive		inactive	inactive	inactive	inactive	inactive	inactive		
O=C(O)CCCCCCCCC(=O)O	inactive	inactive	inactive	inactive	inactive	inactive		inactive	inactive	inactive	inactive		inactive	inactive	inactive	inactive	inactive	inactive		
N#Cc1ccccc1	inactive	inactive	inactive	inactive	inactive	inactive		inactive	inactive	inactive	inactive		inactive	inactive	inactive	inactive	inactive	inactive		
CN(C)c1ccc(O)c2c1C[C@H]1C[C@H]3[C@H](N(C)C)C(=O)C(C(N)=O)=C(O)[C@@]3(O)C(=O)C1=C2O	inactive	inactive	inactive	inactive	inactive	inactive		inactive	inactive	inactive	inactive	inactive	inactive	inactive	inactive	inactive	inactive	inactive	inactive	
